Reference: PubChem BioAssay (EPA / NIEHS)
The source made the active and inactive calls. Rule for the calls: active = hit-call score of the fitted dose curve at least 0.9, where 1 is the maximum; inactive = score below 0.9.

Experiment: ATG_M_06_CIS: Attagene CIS-FACTORIAL HepG2 Assay for M06 Transcription Factor (Internal Marker) (AID 2282950)
Conditions: HepG2 Attagene CIS-FACTORIAL M06 internal marker reporter; actives raise or lower the signal
Protocol: ATG_CIS is a cell-based, multiplexed-readout assay that uses HepG2, a human liver cell line, with measurements taken at 24 hours after chemical dosing in a 24-well plate.ATG_M_06_CIS is one of 52 assay component(s) measured or calculated from the ATG_CIS assay. It is designed to make measurements of mRNA induction, a form of inducible reporter, as detected with fluorescence intensity signals by Reverse transcription polymerase chain reaction (RT-PCR) and Capillary electrophoresis technology.Data from the assay component ATG_M_06_CIS was analyzed into 1 assay endpoint. This assay endpoint, ATG_M_06_CIS, was analyzed with bidirectional fitting relative to DMSO as the negative control and baseline of activity. Using a type of inducible reporter, measures of mRNA for gain or loss-of-signal activity can be used to understand the background control at the transcription factor-level as they relate to the gene . Furthermore, this assay endpoint can be referred to as a secondary readout, because this assay has produced multiple assay endpoints where this one serves a background control function. To generalize the intended target to other relatable targets, this assay endpoint is annotated to the background measurement intended target family, where the subfamily is internal marker.
Human liver HepG2 cells are transiently transfected with multiple reporter transcription units (MRTUs) in 6-well plates using FuGene 6 reagent (Roche; 3 ml FuGene/1 mg DNA). The MRTU constructs are regulated by a cis-regulating element (promoter). […] A major difference between the CIS and TRANS system is that in CIS activities of endogenous TFs are measured, whereas the TRANS assay evaluates changes in activities of exogenous, chimeric NR-Gal4 proteins. […] At the end of 24 hour incubation, total RNA was isolated using TriZol reagent (Invitrogen). The isolated RNA is then reverse-transcribed using oligo(dT) primer and Mo-MLV reverse transcriptase (Invitrogen) with DNAse I (Ambion) treatment for 30 min. The one-tenth of the produced cDNA was amplified by PCR using Taq DNA polymerase (Invitrogen) and two reporter sequence-specific primers. The PCR products were fluorescently labeled by primer extension with 6-arboxyfluorescein (6-FAM) 5'-labeled reporter sequence-specific primer (2 min at 95 C, 20 s at 68 C and 10 min at 72 C) and these products were digested with 5U of HpaI (New England Biolabs) for 2h at 37 C. The fragments were purified using Qiaquick PCR columns (Qiagen), analyzed on an ABI 3130xL genetic analyzer (Applied Biosystems) with peak positions identified by using a set of X-rhodamine (ROX)-labeled MapMarker1000 molecular weight standards (BioVentures). The raw capillary electrophoresis data was processed using Attagraph software (Attagene).

With `c1ccc2[nH]cnc2c1` as the compound, how does the outcome read?
Its outcome is “inactive”.

Which outcome does the source give for `CC/C=C\CCOC(=O)CC` here?
The outcome was “inactive”.

With `CCCCCCCCCCCC(=O)OC[C@@H](O)[C@H]1OC[C@H](O)[C@H]1O` as the compound, how does the outcome read?
The outcome was “inactive”.

With `O=P(O)(O)O` as the compound, how does the outcome read?
The outcome was “inactive”.

Which outcome does the source give for `C1CCCCC1` here?
The outcome was “inactive”.

For `C=CC(=C)CCCC(C)(C)OC(C)=O`, which outcome is on record?
The outcome was “inactive”.

Which outcome does the source give for `CCCCCC(=O)CC` here?
Its outcome is “inactive”.

With `OCC#CCO` as the compound, how does the outcome read?
Its outcome is “inactive”.

With `O=C(O)CNc1ccccc1` as the compound, how does the outcome read?
Its outcome is “inactive”.

Which outcome does the source give for `COc1cc([C@@H]2c3cc4c(cc3[C@@H](O[C@@H]3O[C@@H]5CO[C@@H](C)O[C@H]5[C@H](O)[C@H]3O)[C@H]3COC(=O)[C@H]23)OCO4)cc(OC)c1O` here?
The outcome was “inactive”.

Which outcome does the source give for `Nc1ccc2c(O)cc(S(=O)(=O)O)cc2c1` here?
Its outcome is “inactive”.

For `O=CN1CCOCC1`, which outcome is on record?
Its outcome is “inactive”.

With `CCCCCCCCc1ccc(S(=O)(=O)O)cc1` as the compound, how does the AC50 read?
Its AC50 is 155 µM (active).

With `Nc1ccc2cc(S(=O)(=O)O)cc(O)c2c1N=Nc1ccccc1C(F)(F)F` as the compound, how does the outcome read?
The outcome was “inactive”.

For `Nc1c(Cl)cc(Cl)cc1[N+](=O)[O-]`, which outcome is on record?
Its outcome is “inactive”.

Which outcome does the source give for `CCCCN(CCCC)C(=O)N(CCCC)CCCC` here?
Its outcome is “inactive”.

For `CC(Oc1cc(Cl)ccc1Cl)C(=O)O` (stereo not given), which outcome is on record?
The outcome was “inactive”.

With `C=Cc1ccc(C(C)(C)C)cc1` as the compound, how does the outcome read?
Its outcome is “inactive”.

Which outcome does the source give for `CCCCCCCCN1CCCC1=O` here?
The outcome was “inactive”.

With `CCCCC(CC)C(=O)OC(C)C` (stereo not given) as the compound, how does the outcome read?
Its outcome is “inactive”.

For `CC1=NN(c2ccc(S(=O)(=O)O)cc2)C(=O)C1`, which outcome is on record?
The outcome was “inactive”.

For `OCc1ccc(Cl)cc1Cl`, which outcome is on record?
The outcome was “inactive”.

For `OC[C@H]1O[C@@H]2O[C@H]3[C@H](O)[C@@H](O)[C@@H](O[C@H]4[C@H](O)[C@@H](O)[C@@H](O[C@H]5[C@H](O)[C@@H](O)[C@@H](O[C@H]6[C@H](O)[C@@H](O)[C@@H](O[C@H]7[C@H](O)[C@@H](O)[C@@H](O[C@H]8[C@H](O)[C@@H](O)[C@@H](O[C@H]9[C@H](O)[C@@H](O)[C@@H](O[C@H]1[C@H](O)[C@H]2O)O[C@@H]9CO)O[C@@H]8CO)O[C@@H]7CO)O[C@@H]6CO)O[C@@H]5CO)O[C@@H]4CO)O[C@@H]3CO`, which outcome is on record?
Its outcome is “inactive”.

For `BrCc1cccc(Oc2ccccc2)c1`, which outcome is on record?
Its outcome is “inactive”.

With `CC(=O)OCCCc1ccccc1` as the compound, how does the outcome read?
The outcome was “inactive”.

With `Oc1c(Cl)cc(Cl)c(Cl)c1Cc1c(O)c(Cl)cc(Cl)c1Cl` as the compound, how does the outcome read?
The outcome was “inactive”.

With `C=C(C)C1CC=C(C)C(=O)C1` (stereo not given) as the compound, how does the outcome read?
Its outcome is “inactive”.

Which outcome does the source give for `CN(C)CCOC(C)(c1ccccc1)c1ccccn1` (stereo not given) here?
The outcome was “inactive”.

Which outcome does the source give for `C=Cc1ccc(C)cc1` here?
The outcome was “inactive”.

With `CCOC(=O)CN` as the compound, how does the outcome read?
The outcome was “inactive”.

Which outcome does the source give for `COS(=O)(=O)O` here?
Its outcome is “inactive”.

For `CN(C)c1cccc(O)c1`, which outcome is on record?
The outcome was “inactive”.

With `Cc1ccc(-c2ccccc2)cc1` as the compound, how does the outcome read?
Its outcome is “inactive”.

For `O=C(Nc1ccc2c(c1)Cc1ccccc1-2)C(F)(F)F`, which outcome is on record?
The outcome was “inactive”.

Which outcome does the source give for `CC=Cc1ccc(OC)c(OC)c1` here?
The outcome was “inactive”.

Which outcome does the source give for `C=C[Si]1(C)O[Si](C)(C=C)O[Si](C)(C=C)O[Si](C)(C=C)O1` (stereo not given) here?
Its outcome is “inactive”.

Which outcome does the source give for `O=C1CCCC=CCCCCCCCCCC1` here?
The outcome was “inactive”.

Which outcome does the source give for `C=C(C)C(=O)OCCOCCOCCOCCOC(=O)C(=C)C` here?
The outcome was “inactive”.

Which outcome does the source give for `OCC(O)c1ccccc1` (stereo not given) here?
The outcome was “inactive”.

With `C=C(CC(=O)O)C(=O)O` as the compound, how does the outcome read?
The outcome was “inactive”.
